Outcome and AC50 data for 22 compounds are collected here from PubChem BioAssay (EPA / NIEHS).

The AC50 is the concentration at which the activity in the assay is half-maximal.

Assay [1] deals with Transcription factor E2F1 (Homo sapiens) (UniProt Q01094). As to the kind of experiment: ATG_E2F_CIS: Attagene CIS-FACTORIAL HepG2 Assay for human E2F Transcription Factor 1 (AID 2282935). Particulars: HepG2 Attagene cis-reporter, E2F reporter RNA transcripts; actives raise or lower the signal. An outline of the steps:
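Gain or loss of reporter transcript, fitted against DMSO, reflects E2F1-driven transcription. Transiently transfected HepG2 dosed 24 h before RNA isolation. Quantified by fluorescent RT-PCR products separated by capillary electrophoresis.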

Assay [2] can be described thus: ATG_E_Box_CIS: Attagene CIS-FACTORIAL HepG2 Assay for human Enhancer Box (E-box) (AID 2282936). Particulars: HepG2 E-box cis-reporter transcription, actives raise or lower the signal. An outline of the steps: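 E-box-driven reporter transcripts measured in transiently transfected HepG2 after 24 h exposure: RNA reverse-transcribed, PCR-amplified, fluorescently labelled, digested and resolved by capillary electrophoresis. Gain or loss relative to DMSO.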

Assay [3] in a line: ATG_M_61_CIS: Attagene CIS-FACTORIAL HepG2 Assay for M61 Transcription Factor (Internal Marker) (AID 2282937). As to conditions: HepG2 Attagene CIS-FACTORIAL M61 internal marker reporter; actives raise or lower the signal. The method in brief:
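Human liver HepG2, transient MRTU transfection (cis promoter elements), 24 h compound. Total RNA → oligo(dT) RT → PCR → FAM label → HpaI → CE. Internal background marker; bidirectional fitting, DMSO = baseline.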

Assay [4] in a line: ATG_EGR_CIS: Attagene CIS-FACTORIAL HepG2 Assay for human Early Growth Response 1 (EGR1) (AID 2282938). Particulars: HepG2 Attagene CIS-FACTORIAL EGR reporter mRNA; actives raise or lower the signal. The method in brief: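 Transient transfection of human HepG2 with multiple cis-regulated reporter units, chemical exposure 24 h, total RNA isolated. Reverse transcription, PCR, fluorescent labelling and capillary electrophoresis quantify reporter transcripts; activity fitted bidirectionally against DMSO.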

Assay [5] in a line: ATG_M_19_CIS: Attagene CIS-FACTORIAL HepG2 Assay for M19 Transcription Factor (Internal Marker) (AID 2282939). As to conditions: HepG2 Attagene CIS-FACTORIAL M19 internal marker reporter; actives raise or lower the signal. An outline of the steps:
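Chemical-treated HepG2 (24 h) with MRTU constructs; reporter transcripts detected by fluorescent RT-PCR fragment analysis on capillary electrophoresis. Internal background marker, DMSO as baseline.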

Assay [6] can be described thus: ATG_ERE_CIS: Attagene CIS-FACTORIAL HepG2 Assay for Estrogen Response Element (ERE) (AID 2282940). Particulars: HepG2 ERE cis-reporter, Attagene RNA transcript; actives raise or lower the signal. The method in brief:
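Human liver cells (HepG2) bearing transiently transfected, promoter-regulated reporter units were exposed 24 h. Reporter mRNA induction was detected by capillary electrophoresis of labelled RT-PCR products and fitted bidirectionally to DMSO.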

The nature of assay [7]: ATG_Ets_CIS: Attagene CIS-FACTORIAL HepG2 Assay for human Erythroblast Transformation Specific (ETS) (AID 2282941). As to conditions: HepG2 ETS cis-reporter transcription, actives raise or lower the signal. An outline of the steps: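 Endogenous transcription factor activity read as reporter mRNA via RT-PCR and capillary electrophoresis, with gain or loss fitted bidirectionally against DMSO. Human HepG2 liver cells, transiently transfected CIS reporter constructs, 24 h exposure.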

Assay [8] has as its target Hepatocyte nuclear factor 3-beta (Homo sapiens) (UniProt Q9Y261). Kind of assay: ATG_FoxA2_CIS: Attagene CIS-FACTORIAL HepG2 Assay for human Forkhead box A2 (FOXA2) (AID 2282942). As to conditions: HepG2 cis-reporter transcription factor activity, 24 h; actives raise or lower the signal. The method in brief: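 Transient MRTU transfection of HepG2 liver cells; 24 h treatment; total RNA → oligo(dT) RT → PCR → FAM primer extension → HpaI cut → CE. Bidirectional fit vs DMSO.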

A short description of assay [9]: ATG_FoxO_CIS: Attagene CIS-FACTORIAL HepG2 Assay for human Forkhead box O (FoxO) (AID 2282943). As to conditions: HepG2 Attagene cis-reporter, FoxO element, mRNA; actives raise or lower the signal. The method in brief:
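Endogenous transcription factor activity read from multiplexed cis-promoter reporter transcripts in transiently transfected HepG2, 24 h after dosing. Reporter RNA measured via RT-PCR plus capillary electrophoresis of FAM-labeled products; gain or loss relative to DMSO.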

Assay [10] is described as follows: ATG_GATA_CIS: Attagene CIS-FACTORIAL HepG2 Assay for human GATA Binding Protein (AID 2282944). Particulars: HepG2 GATA cis-element reporter, Attagene multiplex mRNA; actives raise or lower the signal. The method in brief: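 Transfected cis-reporter HepG2 cells were treated with chemicals for 24 hours. Total RNA was then converted to cDNA, amplified with reporter-specific primers and analysed by fluorescent capillary electrophoresis, using DMSO-treated wells as baseline.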

Active and inactive are the calls of the source. The calls were made as follows: active = hit-call score of the fitted dose curve at least 0.9, where 1 is the maximum; inactive = score below 0.9.

Sequence of Hepatocyte nuclear factor 3-beta (Homo sapiens) (Q9Y261 whole entry, looked up): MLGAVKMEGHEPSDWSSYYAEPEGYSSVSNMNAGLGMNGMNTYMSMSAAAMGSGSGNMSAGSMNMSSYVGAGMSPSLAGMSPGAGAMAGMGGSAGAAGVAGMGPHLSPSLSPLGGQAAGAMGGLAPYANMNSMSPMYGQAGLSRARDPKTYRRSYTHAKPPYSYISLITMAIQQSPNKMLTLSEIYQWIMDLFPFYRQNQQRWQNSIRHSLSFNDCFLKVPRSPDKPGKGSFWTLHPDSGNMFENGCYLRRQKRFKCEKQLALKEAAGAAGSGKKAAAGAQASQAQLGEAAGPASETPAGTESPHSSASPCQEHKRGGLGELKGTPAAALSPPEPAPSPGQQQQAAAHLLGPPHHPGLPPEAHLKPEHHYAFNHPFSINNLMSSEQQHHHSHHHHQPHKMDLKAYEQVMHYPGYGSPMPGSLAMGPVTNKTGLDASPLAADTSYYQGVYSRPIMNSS
Sequence of Transcription factor E2F1 (Homo sapiens) (Q01094 whole entry, looked up): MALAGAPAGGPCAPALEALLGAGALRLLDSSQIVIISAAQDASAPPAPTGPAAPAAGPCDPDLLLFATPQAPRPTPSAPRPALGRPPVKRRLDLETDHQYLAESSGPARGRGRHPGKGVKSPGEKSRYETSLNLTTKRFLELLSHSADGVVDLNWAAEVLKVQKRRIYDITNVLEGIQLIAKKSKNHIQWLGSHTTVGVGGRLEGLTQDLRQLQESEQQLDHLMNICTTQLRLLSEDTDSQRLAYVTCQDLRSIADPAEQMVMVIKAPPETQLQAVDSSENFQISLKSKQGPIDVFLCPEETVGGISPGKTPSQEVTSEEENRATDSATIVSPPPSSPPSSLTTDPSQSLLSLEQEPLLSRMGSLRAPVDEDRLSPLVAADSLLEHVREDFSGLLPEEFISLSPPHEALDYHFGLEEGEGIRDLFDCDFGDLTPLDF

For the compound `CN1CCCC1=O`, the call in assay [1], in assay [2], in assay [3], in assay [4], in assay [5] and in [6] was inactive. In addition, the call in [7], in assay [8], in assay [9] and in assay [10] was inactive.
`Nc1ccc(S(=O)(=O)c2ccc(N)cc2)cc1`: the compound was classed as inactive in [1], in assay [2], in [3], in assay [4], in [5] and in assay [7]. The compound was called inactive in assay [8], in [9] and in assay [10]. Further, the AC50 in [6] was 100 µM (active).
Regarding `Cc1nc(-c2ccc3c(c2)CCN(CCC2CCC(NC(=O)/C=C/c4ccc(F)cc4)CC2)CC3)no1` (stereo not given), the outcome in [1], in assay [2], in [3], in assay [4], in assay [5] and in assay [6] was inactive. For the same compound, the result in assay [7], in assay [8], in [9] and in assay [10] was inactive.
Regarding `CCCCCCCC=O`, the result in [1], in assay [2], in [3], in assay [4], in assay [5] and in assay [6] was inactive. In addition, the outcome in assay [7], in assay [8], in assay [9] and in [10] was inactive.
For the compound `Nc1nc(N)c2nc(CNc3ccc(C(=O)N[C@@H](CCC(=O)O)C(=O)O)cc3)cnc2n1`, the result in assay [1], in assay [2], in assay [3], in assay [4], in assay [5] and in assay [6] was inactive. The compound was called inactive in [7], in [8], in assay [9] and in [10].
`Cc1ccc(Cl)cc1`: the outcome in [1], in assay [2], in assay [3], in assay [4], in assay [5] and in assay [6] was inactive. The result in [7], in assay [8], in assay [9] and in assay [10] was inactive.
On to `CCOc1ccc2c(c1)C(C)=CC(C)(C)N2`, for which the outcome in [1], in assay [3], in assay [5], in assay [8] and in assay [10] was inactive. Besides, the AC50 in [2] is 156 µM (active); in assay [4], 144 µM (active); in [6], 25.5 µM (active); in assay [7], 181 µM (active); in assay [9], 179 µM (active).
In the case of `O=C(O)CCCCC(=O)O`, the outcome in assay [1], in [2], in assay [3], in assay [4], in assay [5] and in [6] was inactive. Also, the result in assay [7], in assay [8], in assay [9] and in assay [10] was inactive.
With `CC(=O)OC/C=C(\C)CCC=C(C)C`, the compound was classed as inactive in [1], in [2], in [3], in [4], in [5] and in [6]. Besides, the result in assay [7], in assay [8], in [9] and in assay [10] was inactive.
Consider `NS(=O)(=O)c1cc2c(cc1Cl)NCNS2(=O)=O`, for which the result in assay [1], in assay [2], in assay [3], in assay [4], in assay [5] and in assay [6] was inactive. In addition, the outcome in [7], in [8], in [9] and in assay [10] was inactive.
Turning to `COc1cc(/C=C/C(=O)CC(=O)/C=C/c2ccc(O)c(OC)c2)ccc1O`, the compound was classed as inactive in [1], in [3], in [5], in [6], in [7] and in assay [8]. Moreover, the compound was classed as inactive in assay [10]. Also, the figures for the AC50 in assay [2], in [4] and in assay [9] were 45.8 µM (active), 42.5 µM (active) and 33.4 µM (active), respectively.
Take `COc1cccc2c1C(=O)c1c(O)c3c(c(O)c1C2=O)C[C@@](O)(C(=O)CO)C[C@@H]3O[C@H]1C[C@H](N)[C@H](O)[C@H](C)O1`: the result in assay [1], in assay [3], in assay [5], in assay [6], in [7] and in assay [8] was inactive. Further, in assay [10], the compound was called inactive. The AC50 was 1.85 µM (active) in assay [2], 2.04 µM (active) in assay [4] and 0.543 µM (active) in [9].
Regarding `Oc1ccc2ccccc2c1N=Nc1ccccc1`, the compound was classed as inactive in assay [1], in [2], in assay [3], in [4], in [5] and in assay [7]. For the same compound, the call in assay [9] and in [10] was inactive. Besides, the AC50 in assay [6] was 4.52 µM (active); in [8] it was 0.14 µM (active).
For `CC1=C(/C=C/C(C)=C/C=C/C(C)=C/CO)C(C)(C)CCC1`, the call in [1], in [2], in [3], in assay [7] and in [8] was inactive. Also, the AC50 was 80.7 µM (active) in assay [4]; 172 µM (active) in assay [5]; 4.13 µM (active) in assay [6]; 167 µM (active) in assay [9]; 166 µM (active) in assay [10].
As for `CCCCCCOCCO`, the result in assay [1], in assay [2], in [3], in assay [4], in [5] and in assay [6] was inactive. For the same compound, the compound was classed as inactive in assay [7], in assay [8], in [9] and in [10].
For `CN1CCN(Cc2cc(-c3ccc4[nH]c(=O)oc4c3)co2)[C@@H](c2ccc(F)cc2)C1`, the result in [1], in [2], in [3], in assay [5], in assay [6] and in [7] was inactive. In addition, the outcome in [8], in [9] and in assay [10] was inactive. In addition, the AC50 in assay [4] is 33 µM (active).
For `CCCCCCCCCCCCCO`, the compound was called inactive in assay [1], in assay [3], in [4], in assay [5], in [6] and in assay [7]. For the same compound, the outcome in assay [8], in [9] and in [10] was inactive. The AC50 in [2] was 21.8 µM (active).
Regarding `COc1ccc2c(c1)c(CC(=O)O)c(C)n2C(=O)c1ccc(Cl)cc1`, the outcome in [1], in assay [2], in assay [3], in assay [4], in assay [5] and in assay [6] was inactive. Further, the compound was classed as inactive in assay [7], in [8], in [9] and in assay [10].
Take `CCCCCCCCCCO`: the compound was called inactive in [1], in assay [2], in assay [3], in [4], in assay [5] and in [6]. For the same compound, the call in assay [7], in [8], in [9] and in [10] was inactive.
For `CC(C)(C)c1cc(O)c(C(C)(C)C)cc1O`, the call in [1], in assay [2], in [3], in [5], in assay [7] and in assay [8] was inactive. The result in [9] and in assay [10] was inactive. Moreover, the figures for the AC50 in assay [4] and in assay [6] were 31.1 µM (active) and 31 µM (active), respectively.
Take `COc1ccc(S(=O)(=O)N2C(=O)[C@@](c3ccccc3OC)(N3C[C@H](O)C[C@H]3C(=O)N(C)C)c3cc(Cl)ccc32)c(OC)c1`: the compound was called inactive in assay [1], in assay [2], in assay [3], in assay [5], in assay [6] and in [9]. In [10], the result was inactive. Moreover, the results for the AC50 in [4], in assay [7] and in assay [8] were 36.7 µM (active), 83.5 µM (active) and 132 µM (active), respectively.
Turning to `CCOC(=O)C(C)(C)Oc1ccc(Cl)cc1`, the call in assay [1], in assay [2], in [3], in [4], in assay [5] and in assay [6] was inactive. Besides, the compound was classed as inactive in [7], in assay [8], in assay [9] and in assay [10].
